Compounds without any hit were thinned out: in the full panel of roughly 79,000, 15% have a hit. Activity calls are given as the source filed them. No stated cut-off is given here; in the data, active means growth inhibition above about 70%; inactive means the rest.
Experiment: NCI Yeast Anticancer Drug Screen. Data for the mgt1 strain (AID 153)
Details: S. cerevisiae mgt1 mutant growth inhibition, active compounds read high
Method: Growth inhibition of yeast strains with defined genetic alterations is measured as a screen for potential anti-cancer activity. Selected strains with alterations in DNA damage repair or cell cycle control were exposed to compounds and growth inhibition was measured relative to vehicle treated controls. The strain used in this assay is mgt1

Measured: growth inhibition

O=C1c2ccccc2-c2cc3ccccc3c(=O)n21
active: at 33.0 µM 71% | at 100.0 µM 76%
inactive: at 1.2 µM 12% | at 3.7 µM 2% | at 11.0 µM 37%

Cc1cccc(/C=N/NC(=S)NC2CCCCC2)n1
inactive: at 1.2 µM -5% | at 3.7 µM -8% | at 11.0 µM 19% | at 33.0 µM 20% | at 100.0 µM 21%

COc1ccccc1NC(=O)c1ccc(Cl)cc1
inactive: at 1.2 µM -2% | at 3.7 µM -1% | at 11.0 µM 0% | at 33.0 µM -2% | at 100.0 µM -10%

C=C(C(=O)OC)N1C(=O)CC(C)C1=O (stereo not given)
inactive: at 1.2 µM 16% | at 3.7 µM 6% | at 11.0 µM 9% | at 33.0 µM 27%
active: at 100.0 µM 71%

O=C(Nc1cccs1)c1ccccc1
inactive: at 1.2 µM -1% | at 3.7 µM -4% | at 11.0 µM -4% | at 33.0 µM 5%
active: at 100.0 µM 88%

O=C(NC(N1CCN(c2cc3c(cc2F)c(=O)c(C(=O)O)cn3C2CC2)CC1)(C(F)(F)F)C(F)(F)F)c1ccccc1
inactive: at 1.2 µM -1% | at 3.7 µM -2% | at 11.0 µM -2% | at 33.0 µM 6% | at 100.0 µM 42%

NCCCSc1ccccc1
inactive: at 1.2 µM -3% | at 3.7 µM -4% | at 11.0 µM -4% | at 33.0 µM 13% | at 100.0 µM -1%

O=[N+]([O-])[O][Sn]([O][Sn]([O][N+](=O)[O-])([c]1ccccc1)[c]1ccccc1)([c]1ccccc1)[c]1ccccc1
inactive: at 1.2 µM 8% | at 3.7 µM 10% | at 11.0 µM 25% | at 33.0 µM 10%
active: at 100.0 µM 94%
